Test results as given in PubChem BioAssay (NCI).
Compounds without any hit were thinned out: in the full panel of roughly 79,000, 15% have a hit. The source made the active and inactive calls. Rule as the data show it: active = growth inhibition above about 70%; inactive = the rest.

Columns and labels:
[1] = NCI Yeast Anticancer Drug Screen. Data for the wt1 strain (AID 149);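 also: 0% = growth of vehicle-treated wt1 cultures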; details: S. cerevisiae wt1 strain (SPY 50644) growth inhibition, stronger effect = higher value
Procedure, shortened: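 The wt1 strain was treated with compounds, and growth was compared with vehicle-treated cultures to give inhibition.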

[2] = NCI Yeast Anticancer Drug Screen. Data for the rad50EPP+ strain (AID 151);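 also: 0% = growth of vehicle-treated control cultures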; details: S. cerevisiae rad50 mutant strain, stronger effect = higher value
Procedure, shortened: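 Compounds were applied to the rad50EPP+ yeast strain, which bears a defined DNA repair alteration, and growth inhibition was determined relative to vehicle-treated cultures.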

[3] = NCI Yeast Anticancer Drug Screen. Data for the mgt1 strain (AID 153); details: S. cerevisiae mgt1 mutant growth inhibition, stronger effect = higher value
Procedure, shortened: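 Strain: mgt1 yeast, one of a set carrying defined DNA damage repair or cell cycle control alterations. Compound-treated growth compared with vehicle.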

[4] = NCI Yeast Anticancer Drug Screen. Data for the rad50 strain (AID 155);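 also: 0% = growth of vehicle-only cultures of the same strain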; details: S. cerevisiae rad50 strain growth inhibition, stronger effect = higher value
Procedure, shortened: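 Cells are treated with compound, grown, and their growth is then scored against vehicle-only cultures of the same repair-deficient yeast strain.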

[5] = NCI Yeast Anticancer Drug Screen. Data for the mec2-1 strain (AID 157); details: S. cerevisiae mec2-1 strain, stronger effect = higher value
Procedure, shortened: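 Strain: mec2-1 (DNA repair/cell cycle alteration). Compound exposure, then growth measured; inhibition expressed relative to vehicle.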

[6] = NCI Yeast Anticancer Drug Screen. Data for the rad14 strain (AID 159);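 also: 0% = growth of vehicle-treated control cultures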; details: S. cerevisiae rad14 strain growth inhibition, stronger effect = higher value
Procedure, shortened: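 Readout: yeast growth inhibition, referenced to vehicle-only cultures. Strain bears a defined alteration in DNA damage repair.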

[7] = NCI Yeast Anticancer Drug Screen. Data for the sgs1 mgt1 strain (AID 161);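 also: 0% = growth of cultures given vehicle only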; details: S. cerevisiae sgs1 mgt1 strain, stronger effect = higher value
Procedure, shortened: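 Inhibition of yeast growth, normalised to vehicle-treated controls, is reported for a strain bearing genetic alterations in DNA damage repair.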

[8] = NCI Yeast Anticancer Drug Screen. Data for the cln2 rad14 strain (AID 165);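 also: 0% = growth equal to vehicle treated cultures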; details: S. cerevisiae cln2 rad14 strain, stronger effect = higher value
Procedure, shortened: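 Compounds are applied to the cln2 rad14 yeast strain, and growth is then compared with that of vehicle-treated cultures to give inhibition.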

[9] = NCI Yeast Anticancer Drug Screen. Data for the bub3 strain (AID 167); details: S. cerevisiae bub3 mutant strain, stronger effect = higher value
Procedure, shortened: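 Part of a panel of yeast mutants defective in DNA damage repair or cell cycle regulation. Each strain is grown with compound, and inhibition is calculated relative to solvent-treated cultures.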

[10] = NCI Yeast Anticancer Drug Screen. Data for the wt2 strain (AID 169);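 also: 0% = growth of vehicle-treated yeast cultures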; details: S. cerevisiae wt2 strain growth inhibition, stronger effect = higher value
Procedure, shortened: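 This strain belongs to a panel of yeast strains with defined genetic alterations in DNA damage repair or cell cycle control. Compounds are applied, and growth inhibition is measured against vehicle-treated cultures.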

[11] = NCI Yeast Anticancer Drug Screen. Data for the mlh1 strain (AID 171);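 also: 0% = growth of vehicle-treated control cultures of the same strain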; details: S. cerevisiae mlh1 strain growth inhibition, stronger effect = higher value
Procedure, shortened: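 Growth of the mutant yeast strain after compound exposure, expressed as inhibition relative to vehicle-only controls.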

[12] = NCI Yeast Anticancer Drug Screen. Data for the sgs1 strain (AID 173);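 also: 0% = growth of vehicle-only control cultures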; details: S. cerevisiae sgs1 mutant, stronger effect = higher value
Procedure, shortened: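 Growth of a yeast strain bearing a defined genetic alteration is measured after compound treatment. Inhibition is expressed relative to vehicle-only controls.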

[13] = NCI Yeast Anticancer Drug Screen. Data for the mlh1 rad18 strain (AID 175); details: S. cerevisiae mlh1 rad18 strain growth inhibition, stronger effect = higher value
Procedure, shortened: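 Read-out is yeast growth inhibition, calculated against vehicle-only controls. The compound was applied to a strain engineered with DNA damage repair alterations.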

[14] = NCI Yeast Anticancer Drug Screen. Data for the rad18 strain (AID 177); details: S. cerevisiae rad18 mutant growth inhibition, stronger effect = higher value
Procedure, shortened: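 Growth of the mutant yeast strain after compound exposure, normalised to vehicle-only cultures.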

[15] = NCI Yeast Anticancer Drug Screen. Data for the CLN2oe strain (AID 163);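 also: 0% = growth of vehicle-only control cultures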; details: S. cerevisiae CLN2oe strain, stronger effect = higher value
Procedure, shortened: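 Growth of a genetically modified yeast strain is measured after compound exposure and compared with cultures given vehicle alone.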

[16] = at 5.0 µM (retest, dose inferred, filed as 0.5)
[17] = at 50.0 µM (retest, dose inferred, filed as 5.0)

Measured: growth inhibition

C[Si](C)(C)CNC(=O)OCc1ccccc1
inactive: [1]; at 1.2 µM 2% | [1]; at 3.7 µM -2% | [1]; at 11.0 µM -3% | [1]; at 33.0 µM -4% | [1]; at 100.0 µM -3% | [2]; at 1.2 µM 1% | [2]; at 3.7 µM -1% | [2]; at 11.0 µM 10% | [2]; at 33.0 µM 21% | [2]; at 100.0 µM 41% | [3]; at 1.2 µM 7% | [3]; at 3.7 µM 5% | [3]; at 11.0 µM -5% | [3]; at 33.0 µM -4% | [3]; at 100.0 µM 12% | [4]; at 1.2 µM 1% | [4]; at 3.7 µM -10% | [4]; [16] -1% | [4]; at 11.0 µM 1% | [4]; at 33.0 µM 19% | [4]; [17] -8% | [4]; at 50.0 µM 37.1% | [4]; at 100.0 µM 56% | [5]; at 1.2 µM -2% | [5]; at 3.7 µM -3% | [5]; [16] -1% | [5]; at 11.0 µM 1% | [5]; at 33.0 µM 1% | [5]; [17] 32% | [5]; at 50.0 µM 21.9% | [5]; at 100.0 µM 11% | [6]; at 1.2 µM -1% | [6]; at 3.7 µM -1% | [6]; at 11.0 µM 0% | [6]; at 33.0 µM 0% | [6]; at 100.0 µM 6% | [7]; [16] -8% | [7]; [17] -13% | [7]; at 50.0 µM 4.25% | [8]; [16] 14% | [8]; [17] 20% | [8]; at 50.0 µM -22.8% | [9]; at 1.2 µM 4% | [9]; at 3.7 µM 15% | [9]; [16] 6% | [9]; at 11.0 µM 35% | [10]; at 1.2 µM -1% | [10]; at 3.7 µM -1% | [10]; at 11.0 µM -1% | [10]; at 33.0 µM 0% | [10]; at 100.0 µM 3% | [11]; at 1.2 µM 3% | [11]; at 3.7 µM -7% | [11]; at 11.0 µM 4% | [11]; at 33.0 µM 18% | [11]; at 100.0 µM 38% | [12]; at 1.2 µM 1% | [12]; at 3.7 µM -1% | [12]; at 11.0 µM 1% | [12]; at 33.0 µM 1% | [12]; at 100.0 µM 4% | [13]; [16] -14% | [13]; [17] -1% | [13]; at 50.0 µM 7.5% | [14]; at 1.2 µM -3% | [14]; at 3.7 µM -2% | [14]; at 11.0 µM 8% | [14]; at 33.0 µM 17% | [14]; at 100.0 µM 49%
active: [9]; at 33.0 µM 83% | [9]; [17] 93% | [9]; at 50.0 µM 93.5% | [9]; at 100.0 µM 94%

CCC(=O)c1cccc2ccccc12
inactive: [1]; at 1.2 µM 0% | [1]; at 3.7 µM 1% | [1]; at 11.0 µM 3% | [1]; at 33.0 µM 0% | [1]; at 100.0 µM -4% | [2]; at 1.2 µM 6% | [2]; at 3.7 µM 11% | [2]; at 11.0 µM 27% | [2]; at 33.0 µM 48% | [3]; at 1.2 µM 1% | [3]; at 3.7 µM -1% | [3]; at 11.0 µM 0% | [3]; at 33.0 µM 15% | [3]; at 100.0 µM 3% | [4]; at 1.2 µM 0% | [4]; at 3.7 µM -1% | [4]; [16] -14% | [4]; at 11.0 µM 1% | [4]; at 33.0 µM 0% | [4]; [17] 2% | [4]; at 50.0 µM 14.7% | [4]; at 100.0 µM -3% | [5]; at 1.2 µM -2% | [5]; at 3.7 µM 0% | [5]; [16] 5% | [5]; at 11.0 µM -2% | [5]; at 33.0 µM -1% | [5]; [17] 4% | [5]; at 50.0 µM 19.2% | [5]; at 100.0 µM -1% | [6]; at 1.2 µM -1% | [6]; at 3.7 µM -2% | [6]; at 11.0 µM -1% | [6]; at 33.0 µM -1% | [6]; at 100.0 µM 4% | [7]; [16] -4% | [7]; [17] 52% | [7]; at 50.0 µM 20% | [15]; at 1.2 µM -7% | [15]; at 3.7 µM 2% | [15]; at 11.0 µM -6% | [15]; at 33.0 µM -13% | [15]; at 100.0 µM -11% | [8]; [16] 12% | [8]; [17] 18% | [8]; at 50.0 µM 46.5% | [9]; at 1.2 µM -6% | [9]; at 3.7 µM -6% | [9]; [16] 11% | [9]; at 11.0 µM -6% | [9]; at 33.0 µM -8% | [9]; [17] 23% | [9]; at 50.0 µM -4.8% | [9]; at 100.0 µM 4% | [10]; at 1.2 µM 1% | [10]; at 3.7 µM 2% | [10]; at 11.0 µM 3% | [10]; at 33.0 µM 1% | [10]; at 100.0 µM 1% | [11]; at 1.2 µM 3% | [11]; at 3.7 µM 2% | [11]; at 11.0 µM 2% | [11]; at 33.0 µM 1% | [11]; at 100.0 µM 4% | [12]; at 1.2 µM 1% | [12]; at 3.7 µM 3% | [12]; at 11.0 µM 4% | [12]; at 33.0 µM 3% | [12]; at 100.0 µM 14% | [13]; [16] 7% | [13]; [17] 28% | [13]; at 50.0 µM -14.7% | [14]; at 1.2 µM 1% | [14]; at 3.7 µM -1% | [14]; at 11.0 µM -14% | [14]; at 33.0 µM 0% | [14]; at 100.0 µM -2%
active: [2]; at 100.0 µM 86%

Cc1ccc(-n2cc(-c3ccc(Cl)cc3)c(C#N)c2N)cc1
inactive: [1]; at 1.2 µM -4% | [1]; at 3.7 µM -2% | [1]; at 11.0 µM 1% | [1]; at 33.0 µM -2% | [1]; at 100.0 µM -3% | [2]; at 1.2 µM -1% | [2]; at 3.7 µM 3% | [2]; at 11.0 µM 23% | [2]; at 33.0 µM 56% | [2]; at 100.0 µM 56% | [4]; at 1.2 µM -3% | [4]; at 3.7 µM -3% | [4]; [16] 13% | [4]; at 11.0 µM -31% | [4]; at 33.0 µM 4% | [4]; [17] 69% | [4]; at 50.0 µM 63.3% | [4]; at 100.0 µM 13% | [5]; at 1.2 µM 0% | [5]; at 3.7 µM -8% | [5]; [16] -3% | [5]; at 11.0 µM -4% | [5]; at 33.0 µM -4% | [5]; [17] 43% | [5]; at 50.0 µM 47.3% | [5]; at 100.0 µM 1% | [6]; at 1.2 µM -1% | [6]; at 3.7 µM 1% | [6]; at 11.0 µM -1% | [6]; at 33.0 µM -12% | [6]; at 100.0 µM 5% | [7]; [16] -3% | [7]; [17] 52% | [7]; at 50.0 µM 67.6% | [8]; [16] -9% | [8]; [17] 7% | [8]; at 50.0 µM 43.6% | [9]; at 1.2 µM -6% | [9]; at 3.7 µM -5% | [9]; [16] -33% | [9]; at 11.0 µM 3% | [9]; at 33.0 µM -2% | [9]; [17] 64% | [9]; at 50.0 µM 61.6% | [9]; at 100.0 µM 8% | [10]; at 1.2 µM -1% | [10]; at 3.7 µM -1% | [10]; at 11.0 µM 1% | [10]; at 33.0 µM 3% | [10]; at 100.0 µM 4% | [11]; at 1.2 µM -6% | [11]; at 3.7 µM -5% | [11]; at 11.0 µM -1% | [11]; at 33.0 µM -2% | [11]; at 100.0 µM -4% | [12]; at 1.2 µM -2% | [12]; at 3.7 µM 0% | [12]; at 11.0 µM 2% | [12]; at 33.0 µM 10% | [12]; at 100.0 µM 16%
